This note sets out measurements from PubChem BioAssay (NCATS).

Inconclusive results are not listed. Unmarked numbers belong to inactive results. The source made the active and inactive calls. The call rests on the fitted dose curve; in most records, active means well fitted curve in the direction sought with a large enough effect; inconclusive means small, poorly fitted or top-dose-only effect, or another doubt; inactive means no such curve, though single readings can be large; an effect the other way counts as inactive or inconclusive.

The subject of one assay is Hek293T. In words: Primary qHTS to identify gynecologic anti-cancer compounds using libraries of approved drugs and bioactive compounds (AID 1345084). Further: nearly all actives have a fitted effect of over 55% in size. The note with it: Gynecologic cancer cell panel viability, ATPlite luminescence, 48 h, control line for the selectivity index; series mostly up to 57.5 µM. An outline of the steps: (§1)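 Measured: luminescence after ATPlite addition (15 min, RT). Exposure: 48 h, 37 C, 5% CO2.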

The next assay deals with JEG-3. The assay is described as above. Particulars: Gynecologic cancer cell panel viability, ATPlite luminescence, 48 h; series mostly up to 57.5 µM. In short, it runs like this:
as §1

A further assay relates to OV90. The assay is described as above. The note with it: Gynecologic cancer cell panel viability, ATPlite luminescence, 48 h; series mostly up to 57.5 µM. In short, it runs like this:
as §1

The next assay has as its system PA-1. The description is as above. Particulars: Gynecologic cancer cell panel viability, ATPlite luminescence, 48 h; series mostly up to 57.5 µM. An outline of the steps: as §1
The test system of a further assay is SKOV3. The description is as above. The note with it: Gynecologic cancer cell panel viability, ATPlite luminescence, 48 h; series mostly up to 57.5 µM. In short, it runs like this:
as §1

A further assay has as its system Tov-21-G. The assay is described as above. Particulars: Gynecologic cancer cell panel viability, ATPlite luminescence, 48 h; series mostly up to 57.5 µM. In short, it runs like this:
as §1

In another assay the test system is Tov112D. The assay is described as above. The note with it: Gynecologic cancer cell panel viability, ATPlite luminescence, 48 h; series mostly up to 57.5 µM. An outline of the steps:
as §1

Assay [1] is described as follows: Drug repurposing screens with cells derived from glioblastoma tumor samples (AID 1345199). Further: nearly all actives have a fitted effect of over 40% in size. Further: potency means the concentration at half of the fitted maximal effect. Particulars: GBM patient neurospheres viability, ATP luminescence, 48 h. In short, it runs like this: (§2)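 Four patient lines of CD133+ GBM neurospheres were screened at several concentrations; hits were retested in those lines plus three slower-growing GBM lines, using 48-hour treatment and ATP-based viability.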

For the next assay, the system named is astro. Described as above. The note with it: viability, ATP luminescence, 48 h; series mostly up to 45.9 µM. In short, it runs like this: as §2
The mark [2] stands for this setting: at 20 µM (top of the series), tumour line C.
[3] abbreviates: at 21.2 µM (top of the series), tumour line B.
On the % scale 0 is the no-effect control and ±100 the full control effect.

Consider `CCCCC(F)(F)[C@@]1(O)CC[C@H]2[C@H](CC(=O)[C@@H]2CCCCCCC(=O)O)O1`, for which the Potency entry in the assay with Hek293T, in the assay on JEG-3, with OV90, in the assay on PA-1, with SKOV3 and with Tov-21-G was “inactive” each time. Besides, the Potency result with Tov112D and in the assay with astro was “inactive” throughout. Moreover, the activity, negative = cell killing was -4.88% in assay [1] (at 45.9 µM (top of the series), tumour line B); -10.8% in assay [1] (at 45.9 µM (top of the series), tumour line D); 12% in assay [1] (at 46.1 µM (top of the series), tumour line C).

As for `CC1=C(C(=O)Nc2cc3cn[nH]c3cc2F)C(c2ccc(C(F)(F)F)cc2)CC(=O)N1` (stereo unspecified), the Potency result in the assay with Hek293T, in the assay on JEG-3, in the assay with OV90, in the assay with PA-1, in the assay with SKOV3 and in the assay on Tov-21-G was “inactive” each time. Besides, in the assay on Tov112D, the Potency entry is “inactive”.

On to `NS(=O)(=O)c1cc(Cl)c(Cl)c(S(N)(=O)=O)c1`, for which the Potency result in the assay on Hek293T, in the assay on JEG-3, with OV90, in the assay on PA-1, in the assay on SKOV3 and with Tov-21-G was “inactive” in each case. The Potency entry with Tov112D and in the assay on astro was “inactive” in each case. Also, the activity, negative = cell killing is 4.89% in assay [1] (setting [2]); -0.766% in assay [1] (setting [3]); 5.15% in assay [1] (at 21.2 µM (top of the series), tumour line D); -15% in assay [1] (at 21.3 µM (top of the series), tumour line A).

`O=S(=O)(O)c1ccc2cc(N=Nc3cc(S(=O)(=O)O)c4cccnc4c3O)ccc2c1`: the Potency result in the assay on Hek293T, with JEG-3, in the assay with OV90, in the assay on PA-1, with SKOV3 and in the assay on Tov-21-G was “inactive” in each case. In the assay with Tov112D, the Potency entry was “inactive”.

As for `N#Cc1ccc(Oc2ccc3c(c2)COB3O)cc1`, the Potency entry in the assay on Hek293T, in the assay with JEG-3, in the assay on OV90, with PA-1, with SKOV3 and in the assay with Tov-21-G was “inactive” in each case. For the same compound, the Potency result with Tov112D was “inactive”.

Regarding `CN(C)c1ccc(-c2nc3ncc(Cl)c(N4CCN(CC(=O)Nc5nccs5)CC4)c3[nH]2)cc1`, the Potency entry in the assay with Hek293T, in the assay with JEG-3 and with OV90 was “inactive” in each case.

With `O=C(O)CCNc1cc(N2CCc3ccccc3CC2)nc(-c2ccccn2)n1`, the Potency entry in the assay on Hek293T, with JEG-3, with OV90, with PA-1, with SKOV3 and with Tov-21-G was “inactive” in each case. Also, the Potency result with Tov112D is “inactive”.

For the compound `c1ccc(-c2oc3ncnc(NC[C@@H]4CCCO4)c3c2-c2ccccc2)cc1`, the Potency result in the assay on Hek293T, in the assay with JEG-3, with OV90, with PA-1, with SKOV3 and in the assay on Tov-21-G was “inactive” in each case.

As to `CN(C)CCN(Cc1ccc(Cl)cc1)c1ccccn1`, the Potency result in the assay with Hek293T, in the assay with JEG-3, in the assay with OV90, with PA-1, in the assay on SKOV3 and in the assay on Tov-21-G was “inactive” throughout. The Potency entry in the assay with Tov112D and with astro was “inactive” in each case. For the same compound, the activity, negative = cell killing in assay [1] (setting [2]) was -14.6%; in assay [1] (setting [3]) it was -16.9%. Besides, the Potency in assay [1] (tumour line A) was 10 µM (active).

On to `Cn1cnc(-c2cc3nccc(Oc4ccc(NC(=S)NC(=O)Cc5ccccc5)cc4F)c3s2)c1`, for which the Potency entry in the assay with Hek293T, in the assay with JEG-3 and in the assay with OV90 was “inactive” in each case.

Consider `COc1cc2nccc(Oc3ccc(NC(=O)Nc4cc(C)on4)c(Cl)c3)c2cc1OC`, for which the Potency result in the assay with Hek293T and in the assay with JEG-3 was “inactive” throughout.

Consider `OC[C@H]1O[C@@H](OCCc2ccc(O)cc2)[C@H](O)[C@@H](O)[C@H]1O`, for which the Potency result with Hek293T, in the assay with JEG-3, in the assay on OV90, with PA-1, in the assay with SKOV3 and with Tov-21-G was “inactive” throughout. The Potency result in the assay with Tov112D was “inactive”.

Take `O=C1C(c2c(O)[nH]c3ccccc23)=Nc2ccccc21`: the Potency result in the assay with Hek293T, in the assay on JEG-3, with OV90, with PA-1, with SKOV3 and in the assay with Tov-21-G was “inactive” in each case. In addition, the Potency entry in the assay with Tov112D is “inactive”.

In the case of `O=C(CO)N1CCC(c2[nH]nc(-c3ccc(Cl)cc3)c2-c2ccncn2)CC1`, the Potency entry with Hek293T, in the assay with JEG-3, in the assay with OV90, in the assay with PA-1, with SKOV3 and with Tov-21-G was “inactive” each time. In the assay with Tov112D, the Potency entry is “inactive”.

On to `O=C(Nc1cccc(C(F)(F)F)c1)Nc1cc(S(=O)(=O)NC2CC2)ccc1-c1ccsc1`, for which the Potency result in the assay with Hek293T, with JEG-3, in the assay on OV90, in the assay on PA-1, in the assay on SKOV3 and with Tov-21-G was “inactive” in each case. In addition, the Potency entry in the assay with Tov112D is “inactive”.

For `c1ccc(CNc2nc(N3CCOc4ccccc43)nc3c2CCCC3)cc1`, the Potency result with Hek293T, in the assay on JEG-3, in the assay with OV90, with PA-1, in the assay with SKOV3 and in the assay with Tov-21-G was “inactive” each time. Also, the Potency result in the assay with Tov112D is “inactive”.
